Results reported in PMC10668032, “Altered binding affinity of SIX1-Q177R correlates with enhanced WNT5A and WNT pathway effector expression in Wilms tumor”.
The full ranking holds about 33,000 sequences; the median of “e-score” is about -0.053, and the highest 2% start at about 0.38. This excerpt belongs to a sample that is enriched for the highest values.

target: T1, SIX1 homeodomain (reference allele) (human, UniProt Q15475 108-198); experiment: universal protein binding microarray; Universal all-10-mer PBM (8x60K, AMADID 030236), 300 nM GST-tagged protein, Alexa Fluor 488 anti-GST; buffer, salt, pH and temperature not stated (as in Berger); high values mean tight binding; details: protein: ivt; tags: N-terminal GST; dsDNA, one strand shown
T1 sequence: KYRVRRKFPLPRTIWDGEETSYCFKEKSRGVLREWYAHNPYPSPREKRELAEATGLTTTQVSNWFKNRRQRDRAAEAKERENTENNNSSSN
In short: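 Homeodomains fused to GST were made by in vitro transcription/translation and measured by anti-GST western blot with a recombinant GST standard curve. At 300 nM final concentration, they were applied in duplicate to universal 'all 10-mer' protein binding microarrays (8×60K format).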

Sequence | binding signal [E-score]
ACCGGGAT | 0.313 ± 0.0258
ACCGTATA | 0.278 ± 0.0281
GTATCGGA | 0.451 ± 0.0142
AATGATAC | 0.467 ± 0.0253
GGAGATTA | 0.197 ± 0.0921
AGTATCTC | 0.376 ± 0.0377
GATTATGC | 0.265 ± 0.0543
CGATCATC | 0.3167 ± 0.00296
AATCCGAG | 0.237 ± 0.07
TACTACTA | 0.195 ± 0.0204
GTATCAAC | 0.475 ± 0.0103
AGATGATC | 0.38 ± 0.0348
AAGGTATG | 0.201 ± 0.00407
ATCTGTAC | 0.221 ± 0.0203
GTGTCCAA | 0.221 ± 0.057
CTTGGATC | 0.295 ± 0.0145
GGTGTCCA | 0.314 ± 0.0555
GACGGATC | 0.358 ± 0.041
ATCACACA | 0.266 ± 0.0227
ATCCGAAC | 0.278 ± 0.0321
ATCCGTCG | 0.239 ± 0.00454
TATCGGAA | 0.368 ± 0.0234

Sequence | binding signal [E-score]
ATATTGTA | 0.294 ± 0.0399
ATTATGCG | 0.242 ± 0.0214
CGTCTCAC | 0.254 ± 0.0158
CCTATCAG | 0.326 ± 0.00869
ATACCAGC | 0.3035 ± 0.00134
ACACCTTC | 0.219 ± 0.032
ATACGCCC | 0.275 ± 0.0117
AATACTCG | 0.165 ± 0.0216
AGCGGGAT | 0.289 ± 0.0282
ATCCGAGC | 0.24 ± 0.00809
AAGTATCG | 0.369 ± 0.0877
ATATCAGA | 0.408 ± 0.0495
ATCAGCCA | 0.237 ± 0.00617
CTGTGATC | 0.328 ± 0.00414
CTACTATA | 0.153 ± 0.00888
CGAGGATC | 0.333 ± 0.023
CCATATCG | 0.4544 ± 0.00281
AACCCGAT | 0.25 ± 0.0182
GTACGATA | 0.338 ± 0.0355
GATAGCGA | 0.251 ± 0.00148
GAGGGATA | 0.412 ± 0.00552
GATAACTA | 0.154 ± 0.00881

Sequence | binding signal [E-score]
ACGATCAG | 0.1967 ± 0.000827
GATGATCC | 0.45356 ± 0.000438
ATCCCCTC | 0.387 ± 0.0304
CGTATTAC | 0.26 ± 0.0203
ATATCTAG | 0.285 ± 0.0844
GATACGAC | 0.382 ± 0.0127
AAGATCCC | 0.243 ± 0.0194
TATCCGGA | 0.3912 ± 0.000898
AGCCCCTA | 0.153 ± 0.0497
ACCGTATC | 0.449 ± 0.00906
AGGTATAG | 0.262 ± 0.0777
CCGCGGTA | 0.194 ± 0.102
GATCGGCA | 0.211 ± 0.0237
CTGAGACC | 0.261 ± 0.00696
GATCGAGC | 0.218 ± 0.00887
ACGATACG | 0.4317 ± 0.000841
AACGTATA | 0.167 ± 0.109
GGATCACC | 0.438 ± 0.0243
CAGTATTA | 0.295 ± 0.0164
ACATATGA | 0.166 ± 0.0311
ATCTAGAT | 0.26 ± 0.0531
AGCTGATA | 0.357 ± 0.0301

Sequence | binding signal [E-score]
ATACCAGA | 0.299 ± 0.0031
CGAGATGA | 0.187 ± 0.0163
GATCTAGC | 0.215 ± 0.0211
CTCCGATA | 0.314 ± 0.00415
ATACTGCC | 0.3133 ± 0.000361
CTGGATCC | 0.351 ± 0.0527
ACTCATAT | 0.25 ± 0.0849
TAATGATA | 0.36 ± 0.0576
GATATTCA | 0.232 ± 0.0803
CGAGACGA | 0.156 ± 0.029
ATGATCCC | 0.448 ± 0.0106
GTATCCAC | 0.3951 ± 0.00369
ATATCTAA | 0.316 ± 0.0663
ATCTCCAC | 0.204 ± 0.00599
GAATACTC | 0.155 ± 0.0382
CAACACCA | 0.282 ± 0.0199
TACACCGA | 0.361 ± 0.0113
AATACGTA | 0.237 ± 0.0731
GGCATATA | 0.29 ± 0.00948
CGGTTATC | 0.309 ± 0.0176
GAGATCAC | 0.368 ± 0.00856
GACACCCA | 0.396 ± 0.0322

Sequence | binding signal [E-score]
ATATGTAG | 0.151 ± 0.0301
GGGATCAC | 0.445 ± 0.0186
CAGATACA | 0.355 ± 0.0318
ATATGAAT | 0.19 ± 0.0448
AGATCTCG | 0.214 ± 0.0497
TATCAAGA | 0.302 ± 0.0583
ATAGTGAT | 0.32 ± 0.0209
AATCCGGA | 0.276 ± 0.0325
GTATCAGA | 0.466 ± 0.0136
GATCCAGC | 0.265 ± 0.0768
ATTAATCC | 0.316 ± 0.089
ATCCGGTA | 0.318 ± 0.0245
GGGATACC | 0.455 ± 0.0274
CCCATCTC | 0.292 ± 0.0209
GGATGGGA | 0.195 ± 0.0444
ATCAGGGC | 0.178 ± 0.0395
AGTATTGA | 0.193 ± 0.0395
ATACAGGA | 0.228 ± 0.0565
ATTATCCC | 0.274 ± 0.0711
AGTAGATC | 0.321 ± 0.0238
ATAGGATG | 0.211 ± 0.00535
CCGTCTAC | 0.171 ± 0.0578
